JMJD2A Tudor inh: blocks the human JMJD2A Tudor domain. AlphaScreen JMJD2A-Tudor / H3K4me3 peptide binding. Potency, µM (series often up to 114 µM), for the others: top-dose activity change, negative = inhibition, hits mostly inhibitors. 390,000 compounds, 4.4% hits. AID 504339; note: % is set by controls: 0 for no effect and ±100 for the full control effect; nearly all actives have a fitted effect of over 50% in size
L3MBTL1 inh: L3MBTL1 (human) inhibition. Q9Y468. AlphaScreen L3MBTL1–H3K9me1 peptide binding. Potency, µM (series often up to 57.1 µM), inactives show at the top dose activity, negative = inhibition, actives largely listed as inhibitors. 230,000 compounds, 0.66% hits. AID 485360; note: % is set by controls: 0 for no effect and ±100 for the full control effect; nearly all actives have a fitted effect of over 60% in size
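Displacement of a biotinylated histone H3(1-15) peptide monomethylated at Lys9 (75 nM) from L3MBTL1 (50 nM) was measured by AlphaScreen after a 30 min room-temperature compound incubation; cefsulodin titration served as intraplate control.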
BAZ2B block: blocks human BAZ2B | Q9UIF8 | AlphaScreen BAZ2B-H3K14Ac peptide displacement | Potency, µM (highest dose often 114 µM), for the others: top-dose activity change, negative = inhibition, hits mostly inhibitors | 360,000 compounds, 4.4% hits | AID 504333; note: % is set by controls: 0 for no effect and ±100 for the full control effect; nearly all actives have a fitted effect of over 60% in size
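BAZ2B 50 nM plus b-H3(5-23)K14Ac 50 nM, PBS pH 7.4/0.01% Tween-20, 30 min RT; compound added (max 110 uM), 30 min RT; streptavidin donor/Ni-chelate acceptor beads 10 ug/mL final, 20 min dark; AlphaScreen read.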
G9a block: blocks human histone lysine methyltransferase G9a | Potency, µM (series often up to 102 µM), without a hit: top-dose activity, negative = inhibition, actives largely listed as inhibitors | G9a H3K9 monomethylation, AlphaScreen, 2 h | 350,000 compounds, 8.8% hits | Q96KQ7; note: % is set by controls: 0 for no effect and ±100 for the full control effect; nearly all actives have a fitted effect of over 75% in size
Target sequence (Q96KQ7 913-1193 limits assumed): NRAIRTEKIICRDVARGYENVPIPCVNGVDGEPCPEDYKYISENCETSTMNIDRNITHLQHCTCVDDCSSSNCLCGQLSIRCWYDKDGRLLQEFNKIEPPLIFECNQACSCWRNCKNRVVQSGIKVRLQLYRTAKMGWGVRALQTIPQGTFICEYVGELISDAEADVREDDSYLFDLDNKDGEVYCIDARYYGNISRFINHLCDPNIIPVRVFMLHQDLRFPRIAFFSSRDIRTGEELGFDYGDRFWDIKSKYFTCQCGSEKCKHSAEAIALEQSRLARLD
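AlphaScreen read-out: biotin-H3K9 peptide (500 nM) methylation by 20 nM enzyme with 20 uM SAM, 2 h at room temperature after 15 min compound preincubation; anti-monomethyl H3K9 antibody plus donor/acceptor beads, 10 min dark.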
HP1b chromo inh: inhibitors of HP1-beta chromodomain binding to methylated histone tails; P83916; AlphaScreen HP1-beta / biotin-H3K9me3 peptide binding; Potency, µM (titrated, usually from 114 µM), inactives show top-dose activity change, negative = inhibition, actives largely listed as inhibitors; 390,000 compounds, 0.56% hits; AID 540317; note: nearly all actives have a fitted effect of over 70% in size
Target sequence (P83916 whole entry, looked up): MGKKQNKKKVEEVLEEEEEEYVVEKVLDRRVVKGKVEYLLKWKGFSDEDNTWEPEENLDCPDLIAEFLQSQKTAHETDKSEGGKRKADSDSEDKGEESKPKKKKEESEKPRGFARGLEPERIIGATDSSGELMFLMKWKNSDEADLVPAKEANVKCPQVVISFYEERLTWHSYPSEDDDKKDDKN
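AlphaScreen: HP1-beta (50 nM) preformed 30 min with biotin-H3(1-18)K9me3 peptide (50 nM) in PBS pH 7.4, 0.01% Tween-20. Compound added for 30 min at RT, then streptavidin donor/nickel chelate acceptor beads (10 ug/mL) for 30 min.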
The depositor's hits bear a star; u = inconclusive; x = no result shown; ! = not active in a repeat; [ ] = another dose, or the depositor's remark. The list is not random: actives were taken first. Their share in the collection is about 11%. Calls come from the whole dose curve; as a rule, active = well fitted inhibition curve with a large enough effect; inconclusive = small, poorly fitted or top-dose-only effect; inactive = no such curve, though single readings can be large or run the other way. Potency is the fitted concentration of half-maximal effect.

SMILES | JMJD2A Tudor inh | L3MBTL1 inh | BAZ2B block | G9a block | HP1b chromo inh
COC(=O)c1ccc(N2C(=O)CC(N3CCOCC3)C2=O)cc1 (centres undefined) | -9% | -1% | 11% | 79µM* | 32%
O=C(Cn1c(=O)n(Cc2ccco2)c(=O)c2c3c(sc21)CCCCC3)Nc1ccccc1 | 32µM* | u | 50µM* | x | -29%
CCC(C)C(=O)N1CCc2cc(-c3csc(N)n3)ccc21 (centres undefined) | -25% | 0% | u | u | 0%
O=C(COCc1cc(-c2ccc3c(c2)OCO3)on1)NCc1ccc(F)cc1 | 5% | x | 0% | 0%[59 µM] | 25%
O=S(=O)(Nc1cccc2ccccc12)c1cccc2ccccc12 | -21% | x | x | x | 31%
COc1cc(C2C=C(c3cccs3)Nc3ncnn32)cc(OC)c1OC (centres undefined) | u | 0% | -26% | 32µM* | 31%
COC(=O)c1ccc(NC(=O)CN(Cc2ccccc2)S(=O)(=O)c2ccc(Cl)cc2)cc1 | -10% | x | -5% | -3%[59 µM] | -13%
O=C1c2oc3ccccc3c(=O)c2C(c2cccnc2)N1CCCN1CCOCC1 (centres undefined) | -5% | 3% | 1% | -40%[59 µM] | 52%
CC(C)NC(=S)NC(=O)c1ccc(-c2ccccc2)cc1 | -33% | -1% | -31% | 40µM* | -6%
Cc1nc(-c2ccc(S(=O)(=O)N3CCN(c4ccccc4)CC3)cc2)co1 | -7% | x | -14%[57.1 µM] | -5% | 26%
Cc1cc(NC(=O)c2cccn2-c2nnc(N3CCCCC3)s2)ccc1Br | u | x | 71µM* | -24%[59 µM] | 8%
Cc1nc2cc(-c3cccc(F)c3)nn2c(C)c1CCC(=O)Nc1ccccc1C(N)=O | -15% | x | -4% | 0%[59 µM] | 14%
CCn1c(-c2cc(-c3ccc(OC(C)C)cc3)nc3ccccc23)n[nH]c1=S | -20% | x | -34% | 28µM* | 4%
O=C(COc1ccc([N+](=O)[O-])cc1)N1CCC(c2nc3ccccc3s2)CC1 | -25% | x | -30% | u | 7%
CCc1ccc(C2C(C#N)=C(N)Oc3cc(N)ccc32)cc1 (centres undefined) | -19% | 5% | u | u | 44%
CCOc1cccc(C2/C(=C(/O)c3ccc4c(c3)CC(C)O4)C(=O)C(=O)N2CCCn2ccnc2)c1 (centres undefined) | -28% | x | u | u | 53%
CCSc1nnc(NC(=O)C2CCN(C(=O)c3ccco3)CC2)s1 | -11% | x | x | x | 45%
COc1ccc(CN(Cc2ccco2)C(=O)COc2ccccc2OC)cc1 | -34% | x | -19% | -5%[59 µM] | 3%
CC(=O)Nc1ccc(S(=O)(=O)NNC(=O)COc2ccc(Cl)cc2Cl)cc1 | -17% | x | -17% | 50µM* | 33%
CCOc1ccc2nc(SC3CC(=O)N(c4cccc(OC)c4)C3=O)sc2c1 (centres undefined) | -28% | 5% | 3% | 10µM* | 39%
CCCCOc1ccc(/C(O)=C2/C(=O)C(=O)N(CCN(C)C)C2c2ccc(O)c(OC)c2)cc1 (centres undefined) | -28% | 0% | 4% | u | 27%
O=[N+]([O-])c1cc(S(=O)(=O)C(F)(F)F)ccc1Sc1nc2ccccc2s1 | 35µM* | -4% | 7.9µM* | -6%[0.501 µM] | u
CCCC(=O)Nc1nnc(S(=O)(=O)N2CCCCCC2)s1 | 20µM*! | 4% | 14µM*! | 13µM* | u
CN(C)C(=O)CCc1nc2sc3c(c2c(=O)[nH]1)CCCC3 | -4% | x | 5% | -7%[59 µM] | 27%
COc1ccc(NC(=S)NNC(=O)c2nnn(-c3ccccc3)c2C)cc1 | -25% | -9% | -32% | 11µM* | 11%
SMILES | JMJD2A Tudor inh | L3MBTL1 inh | BAZ2B block | G9a block | HP1b chromo inh
Cn1c(=O)n(C)c2cc(/C=C3/SC(=O)N(CC(=O)N4CCOCC4)C3=O)ccc21 | -2% | 0% | 50µM* | -2% | 14%
CCN(CC)c1ccc(NC(=O)c2cnn(CC)c2)cc1 | u | -14% | 40µM* | 16µM* | u
COc1ccc(C=O)cc1COc1ccc([N+](=O)[O-])c(C)c1 | -15% | -5% | -13% | 3% | 22%
O=C(NCC1CCCO1)c1ccc2c(=O)n(CC3CCCO3)c(=S)[nH]c2c1 (centres undefined) | 7.9µM* | x | u | u | 29%
CCOc1ccc(S(=O)(=O)N2CCN(C(=O)c3cc(-c4ccccc4)nn3-c3ccccc3)CC2)cc1 | -25% | 3% | -6% | 40µM* | 11%
CNC(=O)NC(=S)NC(=O)c1ccc(OC)cc1 | 16µM* | 4% | -35% | 16%[12.7 µM] | 14%
Nc1ccc(-c2ccc(N)c([N+](=O)[O-])c2)cc1[N+](=O)[O-] | -25% | -26% | -3% | 71µM* | -2%
C#CCOCCOCCOCCNc1nc(N2CCN(C(=O)[C@H]([C@@H](C)O)n3cc(CCCCN)nn3)CC2)nc(N2CCN(C(=O)[C@H](C)n3cc(CCCN=C(N)N)nn3)CC2)n1 | -28% | 4% | -5% | u | 23%
O=C(C/C=N\OCc1ccc([N+](=O)[O-])cc1)Nc1ccc(Cl)cc1 | -24% | -6% | -5% | 4% | 4%
CCC[C@H]1C[C@H](C(=O)N[C@@H]([C@H]2O[C@@H](SC)[C@@H](O)[C@@H](O)[C@@H]2O)[C@H](C)Cl)N(C)C1 | x | x | x | -17%[12.7 µM] | x
O=C(Nc1nnc(SCc2ccccn2)s1)C1CC(=O)N(c2ccc(F)cc2)C1 (centres undefined) | -28% | x | -24% | 28µM* | 11%
COc1cccc(CCc2nnc(N)s2)c1 | -4% | 3% | -3% | 79µM* | 8%
CN(C(=O)CSc1cccc[n+]1[O-])c1ccccc1 | 2% | 8% | x | x | 36%
CCn1c(-c2cc(-c3cc(OC)ccc3OC)nc3ccccc23)n[nH]c1=S | 20µM* | x | u | 3.5µM* | 28%
COc1ccc(-c2csc(NCc3ccco3)n2)cc1 | 79µM* | -3% | 50µM* | 40µM* | u

Assay outcomes from PubChem BioAssay.
